The nature of assay [1]: growth inhibition of CRL1545 osteosarcoma cells, cell-based, cisplatin and BGB IC20 combos (AID 1671464).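 Note: cells exposed to compound for 96 hours before readout; 0% = vehicle DMSO and 100% = high DMSO killing control.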 As to conditions: stronger effect = higher value.
Assay [2] deals with F380Y. The experiment in a line: modulators of BK channel variants, profiling panel, selectivity assay, cell-based, U2OS BacMam, thallium flux, beta subunits (AID 1259406;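 active = thallium flux through the channel raised or lowered by more than 3 SD from vehicle-only wells, actives on both sides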;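 note: initial slope of Thallos dye fluorescence rise after thallium is added; log ratio against the mean of 0.3% DMSO vehicle wells on the same plate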). The following applies: at 30 µM.
Assay [3] concerns F380Y/beta1. The assay is described as above. The following applies: at 30 µM.
Assay [4] is described as follows: UWB1.289 ovarian carcinoma cell growth inhibition, synergistic combos for chromothripsis tumors, BGB or cisplatin combos (AID 1671456).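 Note: cells exposed to compound for four days; 0% = vehicle DMSO and 100% = killing by high DMSO.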 As to conditions: UWB1.289 ovarian carcinoma cells, stronger effect = higher value.
A short description of assay [5]: LFS_MB_2R medulloblastoma cell growth inhibition, synergistic combos for chromothripsis tumors, cisplatin combos (AID 1671457).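 Note: cells exposed to compound for four days before readout.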 The following applies: LFS_MB_2R medulloblastoma cells, stronger effect = higher value.
Assay [6] can be described thus: MDA-MB-436 breast carcinoma cell growth inhibition, synergistic combos for chromothripsis tumors, BGB or cisplatin combos (AID 1671458; call rule not given here;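 note: cells exposed for 96 hours; 0% = vehicle DMSO and 100% = killing by high DMSO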). As to conditions: MDA-MB-436 breast carcinoma growth inhibition, drug combinations, stronger effect = higher value.
A short description of assay [7]: UWB1.289_BRCA1 ovarian cancer growth, cell-based, BGB or cisplatin combinations (AID 1671459). The following applies: UWB1.289 BRCA1 ovarian carcinoma, drug combinations, stronger effect = higher value.
Assay [8] is described as follows: human astrocyte viability loss, single and combined drugs, cytotoxicity control for chromothriptic childhood tumor combination screen, cell-based, BGB or cisplatin IC20 combos (AID 1671460).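 Note: cells exposed to compounds for 96 hours before viability readout; 0% = vehicle and 100% = killing control.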 The following applies: Human astrocytes, drug combinations, stronger effect = higher value.
Assay [9] is described as follows: growth inhibition of BT084 medulloblastoma cells, cell-based, ICGC_MB145, cisplatin and BGB IC40 combos (AID 1671461).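 Note: cells exposed to drugs for 96 hours; 0% = vehicle DMSO and 100% = high DMSO full killing control.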 As to conditions: drug combinations, stronger effect = higher value.
A short description of assay [10]: growth inhibition of RCMB18 medulloblastoma cells, cell-based, cisplatin and BGB IC40 combos (AID 1671462).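 Note: cells exposed to compound for four days.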 As to conditions: stronger effect = higher value.
[11] abbreviates: measured here: inhibition with BGB combination, at 0.05 µM.
The mark [12] stands for this setting: measured here: inhibition with cisplatin combination, at 0.05 µM.
The mark [13] stands for this setting: measured here: combination with cisplatin, at 0.5 µM.
The mark [14] stands for this setting: measured here: combination with cisplatin, at 5 µM.
Setting [15] is: measured here: BGB combination, at 0.5 µM.
The mark [16] stands for this setting: measured here: BGB combination, at 5 µM.
The mark [17] stands for this setting: measured here: cisplatin combination, at 0.5 µM.
[18] abbreviates: measured here: cisplatin combination, at 5 µM.
[19] abbreviates: BGB combination, concentration series, at 5 µM.
Setting [20] is: cisplatin combination, concentration series, at 5 µM.
The mark [21] stands for this setting: measured here: combo with BGB IC20, at 0.5 µM.
Where [22] appears, read: measured here: combo with cisplatin IC20, at 0.5 µM.
Where [23] appears, read: cisplatin combination, at 0.5 µM.
Setting [24] is: measured here: BGB IC40 combination 0.05 uM, at 0.05 µM.
[25] abbreviates: measured here: BGB IC40 combination, at 0.05 µM.
Setting [26] is: measured here: with BGB IC20 combination, at 0.5 µM.
The mark [27] stands for this setting: measured here: with cisplatin IC20 combination, at 0.5 µM.

Where “and” joins values, the source holds several entries; their conditions need not be identical. Identical values can stand only once. Calls of active or inactive are those of the source. Cut-off read from the data, not from the text of the source, unless noted: active = inhibition above about 80%; inactive = the rest.

This passage reports inhibition and log fold change Tl+ flux results from PubChem BioAssay.

In general, inhibition refers to the change of the read-out against control, counted positive when it falls.

As to `Nc1nc2c(ncn2CCC(CO)CO)c(=O)[nH]1`, the inhibition is -14.4% and -21.2% in assay [1] (single agent, at 0.05 µM); -30.6% and 1.59% in assay [1] (single agent, at 5 µM). Moreover, the results for the log fold change Tl+ flux in assay [2] and in assay [3] were 0.0173 (inactive) and -0.0111 (inactive), respectively.

For `CC1CCc2cc(F)cc3c(=O)c(C(=O)O)cn1c23` (stereo not drawn), the inhibition was 2.76% (inactive) and 0.5% (inactive) in assay [4] (at 0.5 µM); -16.2% and 1.75% in assay [4] (setting [11]); -12.2% and 4% in [4] (setting [12]); -19.5% (inactive) and -4.64% (inactive) in assay [5] (at 0.5 µM); -15.1% and -2.74% in [5] (setting [13]); -12% and -9.68% in assay [5] (setting [14]). The inhibition in [6] (at 0.5 µM) was -12.1% (inactive) and -0.02% (inactive); in assay [6] (setting [15]), -17.3% and -1.89%; in assay [6] (setting [16]), -23.6% and -8.65%; in assay [6] (setting [17]), -18.1% and 1.92%; in assay [6] (setting [18]), -8.63% and -4.96%; in assay [7] (setting [19]), 7.3% and -2.65%. Also, the inhibition in [7] (at 0.5 µM) is 0.71% (inactive) and -0.93% (inactive); in assay [7] (setting [20]), 1.53% and -5.02%; in assay [8] (at 0.5 µM), 7.24% (inactive) and 2.53% (inactive); in [8] (setting [21]), 6.98% and 4.66%; in [8] (setting [22]), 1.25% and 9.82%; in assay [9] (at 0.5 µM) it was -21.2% (inactive) and 2.68% (inactive). For the same molecule, the inhibition is -37.8% and -1.29% in [9] (setting [23]); -84.9% and -4.5% in [9] (cisplatin combination, at 5 µM); 25.8% and 24.3% in assay [9] (setting [24]); -17% and 4.9% in assay [9] (single agent, at 5 µM); -15.1% (inactive) and 7.22% (inactive) in assay [10] (at 0.5 µM); -26.9% and 25% in assay [10] (cisplatin combo, at 5 µM). In addition, the inhibition in [10] (setting [25]) is -11.2% and -0.956%; in assay [10] (setting [13]), -23.8% and 30.6%; in assay [10] (single agent, at 5 µM), -29.1% and -22.6%; in assay [1] (at 0.5 µM), -14.4% (inactive) and -0.92% (inactive); in assay [1] (setting [26]) it was 1.08% and -21.3%; in [1] (setting [27]), -22.2% and 9.24%. For the same molecule, the inhibition in [1] (single agent, at 0.05 µM) is 22.2% and 18.9%; in [1] (single agent, at 5 µM), 6.9% and 9.8%.

`CN(C)c1ccc(C(=C2C=CC(=[N+](C)C)C=C2)c2ccc(N(C)C)cc2)cc1`: the inhibition was 68.6% (inactive) in assay [4] (at 0.5 µM); -11.5% in assay [4] (setting [11]); 0.874% in [4] (setting [12]); 55.4% (inactive) in assay [5] (at 0.5 µM); 59.1% in [5] (setting [13]); 89.4% in [5] (setting [14]). Also, the inhibition in assay [6] (at 0.5 µM) was 80.4% (active); in [6] (setting [15]) it was 73.7%; in [6] (setting [16]), 97.1%; in assay [6] (setting [17]), 80.1%; in assay [6] (setting [18]), 98.7%; in assay [7] (setting [19]) it was 105%. Further, the inhibition is 71.7% (inactive) in [7] (at 0.5 µM); 110% in assay [7] (setting [20]); 67.2% (inactive) in assay [8] (at 0.5 µM); 65.8% in assay [8] (setting [21]); 54.6% in assay [8] (setting [22]); 70.2% (inactive) in assay [9] (at 0.5 µM). The inhibition in [9] (setting [23]) was 82.8%; in assay [9] (cisplatin combination, at 5 µM) it was 101%; in assay [9] (setting [24]), -10.9%; in assay [9] (single agent, at 5 µM), 103%; in assay [10] (at 0.5 µM), 64.4% (inactive); in assay [10] (cisplatin combo, at 5 µM), 97.3%. For the same molecule, the inhibition in assay [10] (setting [25]) is 11.2%; in assay [10] (setting [13]), 59.9%; in [10] (single agent, at 5 µM) it was 94.1%; in [1] (at 0.5 µM) it was 99.5% (active); in [1] (setting [26]), 99.4%; in assay [1] (setting [27]), 99.5%. Moreover, the inhibition in assay [1] (single agent, at 0.05 µM) is 17.4%; in assay [1] (single agent, at 5 µM), 99.6%.

As to `CCOc1cc(N)c(Cl)cc1C(=O)NCC1CN(Cc2ccc(F)cc2)CCO1` (stereo not drawn), the log fold change Tl+ flux is -0.0328 (inactive) in assay [2] and 0.0819 (inactive) in assay [3].

Turning to `CCN1CCN(c2cc3c(cc2F)c(=O)c(C(=O)O)cn3C2CC2)CC1`, the inhibition was -2.08% (inactive) in assay [4] (at 0.5 µM); -31.5% in assay [4] (setting [11]); -8.73% in assay [4] (setting [12]); -19.4% (inactive) in assay [5] (at 0.5 µM); -28.5% in assay [5] (setting [13]); -100% in [5] (setting [14]). Further, the inhibition is -32.9% (inactive) in [6] (at 0.5 µM); -15.3% in assay [6] (setting [15]); -31.3% in [6] (setting [16]); -56.8% in [6] (setting [17]); -40.4% in assay [6] (setting [18]); -7.62% in [7] (setting [19]). The inhibition is -4.92% (inactive) in assay [7] (at 0.5 µM); -6.59% in assay [7] (setting [20]); -1.67% (inactive) in [8] (at 0.5 µM); -3.12% in assay [8] (setting [21]); -14.1% in assay [8] (setting [22]); -38.8% (inactive) in [9] (at 0.5 µM). For the same molecule, the inhibition in assay [9] (setting [23]) was -21.3%; in assay [9] (cisplatin combination, at 5 µM), -23.4%; in [9] (setting [24]), -13.2%; in assay [9] (single agent, at 5 µM), -37.9%; in assay [10] (at 0.5 µM), -17.8% (inactive); in assay [10] (cisplatin combo, at 5 µM), -22.9%. For the same molecule, the inhibition in assay [10] (setting [25]) is -24.4%; in assay [10] (setting [13]), -16%; in assay [10] (single agent, at 5 µM) it was -19.4%; in assay [1] (at 0.5 µM), 13.5% (inactive); in assay [1] (setting [26]), 6.58%; in assay [1] (setting [27]), 15.1%. Also, the inhibition in assay [1] (single agent, at 0.05 µM) was -0.132%; in assay [1] (single agent, at 5 µM), 12.7%. Further, the log fold change Tl+ flux was -0.0402 (inactive) in assay [2] and 0.00744 (inactive) in [3].

For `CCn1cc(C(=O)O)c(=O)c2cc(F)c(N3CCNCC3)nc21`, the inhibition in assay [4] (at 0.5 µM) was -10.7% (inactive) and 1.4% (inactive); in assay [4] (setting [11]), -29.8% and -21.6%; in assay [4] (setting [12]), -19.7% and -11.2%; in [5] (at 0.5 µM), -18.7% (inactive) and -16.6% (inactive); in assay [5] (setting [13]), -8.22% and -12.2%; in assay [5] (setting [14]), -10.3% and -8.58%. For the same molecule, the inhibition in [6] (at 0.5 µM) was -9.05% (inactive) and -13.8% (inactive); in assay [6] (setting [15]), -10.2% and -4.34%; in [6] (setting [16]), -20.2% and -12.6%; in assay [6] (setting [17]), -12.3% and -35.3%; in assay [6] (setting [18]) it was -9.88% and -14.8%; in assay [7] (setting [19]), -1.06% and 7.56%. Besides, the inhibition in [7] (at 0.5 µM) was -12.5% (inactive) and 3.88% (inactive); in assay [7] (setting [20]), 0.876% and 19.6%; in assay [8] (at 0.5 µM) it was 8.11% (inactive) and 6.08% (inactive); in assay [8] (setting [21]), 13.6% and -6.3%; in assay [8] (setting [22]), -5.13% and 23.3%; in [9] (at 0.5 µM), -14.2% (inactive). Moreover, the inhibition is -20.2% and 4.87% in [9] (setting [23]); -328% and -22.3% in assay [9] (cisplatin combination, at 5 µM); -15.2% and 5.81% in [9] (setting [24]); -15.6% and -14.8% in [9] (single agent, at 5 µM); -23.5% (inactive) and -3.9% (inactive) in [10] (at 0.5 µM); -47.1% and 18.7% in assay [10] (cisplatin combo, at 5 µM). Besides, the inhibition in assay [10] (setting [25]) was -10.4% and 1.16%; in assay [10] (setting [13]) it was -40.4% and 9.59%; in assay [10] (single agent, at 5 µM), -15.2% and -21.3%; in [1] (at 0.5 µM), 9.99% (inactive) and 6.3% (inactive); in [1] (setting [26]), -15.9% and 0.601%; in assay [1] (setting [27]), 21.7% and 9.15%. Further, the inhibition is -9.98% and 9.98% in [1] (single agent, at 0.05 µM); -24.6% and 24.3% in [1] (single agent, at 5 µM).

Turning to `CC(C)NCC(O)COc1ccc(COCCOC(C)C)cc1` (stereo not drawn), the log fold change Tl+ flux in [2] is 0.0667 (inactive); in assay [3], 0.0784 (inactive).
